Experimental data as given in PubChem BioAssay AID1159580 (chemical genetic matrix, 2015).
The whole screen tested about 5,500 compounds, of which about 2,000 (36%) were called active. Another 18% or so got no clear call; they are omitted. No stated cut-off is given here; in the data, active means normalized growth mostly below about 0.91 (no sharp cut-off); inconclusive means no clear call, values can overlap the other calls; inactive means mostly above about 0.92. The list shows a part of the results.

Experiment: chemical genetic growth profiling, strain panel (AID 1159580);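 further: tested at 20 µM; growth read once vehicle control cultures reached saturation at 30 °C; 1 = growth at the plate median or of vehicle wells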
Conditions: growth OD
[1] = S. cerevisiae deletion strains, locus YAL013W, strain DEP1, stronger effect = lower value
[2] = S. cerevisiae deletion strains, locus YBR229C, strain ROT2, stronger effect = lower value
[3] = S. cerevisiae deletion strains, locus YCL061C, strain MRC1, stronger effect = lower value
[4] = S. cerevisiae deletion strains, locus YDL101C, strain DUN1, stronger effect = lower value
[5] = S. cerevisiae deletion strains, locus YDR150W, strain NUM1, stronger effect = lower value
[6] = S. cerevisiae deletion strains, locus YEL061C, strain CIN8, stronger effect = lower value
[7] = S. cerevisiae deletion strains, locus YGR078C, strain PAC10, stronger effect = lower value
[8] = S. cerevisiae deletion strains, locus YGR229C, strain SMI1, stronger effect = lower value
[9] = S. cerevisiae deletion strains, locus YHR030C, strain SLT2, stronger effect = lower value
[10] = S. cerevisiae deletion strains, locus YHR087W, strain rtc3, stronger effect = lower value
[11] = S. cerevisiae deletion strains, locus YJR043C, strain POL32, stronger effect = lower value
[12] = S. cerevisiae deletion strains, locus YJR075W, strain HOC1, stronger effect = lower value
[13] = S. cerevisiae deletion strains, locus YLR039C, strain RIC1, stronger effect = lower value
[14] = S. cerevisiae deletion strains, locus YLR058C, strain SHM2 (second series), stronger effect = lower value
[15] = S. cerevisiae deletion strains, locus YLR085C, strain ARP6, stronger effect = lower value
[16] = S. cerevisiae deletion strains, locus YLR262C, strain YPT6, stronger effect = lower value
[17] = S. cerevisiae deletion strains, locus YML094W, strain GIM5, stronger effect = lower value
[18] = S. cerevisiae deletion strains, locus YMR219W, strain ESC1, stronger effect = lower value
[19] = S. cerevisiae deletion strains, locus YMR263W, strain SAP30, stronger effect = lower value
[20] = S. cerevisiae deletion strains, locus YNL128W, strain TEP1, stronger effect = lower value
[21] = S. cerevisiae deletion strains, locus YNL153C, strain GIM3, stronger effect = lower value
[22] = S. cerevisiae deletion strains, locus YNL298W, strain CLA4 (second series), stronger effect = lower value
[23] = S. cerevisiae deletion strains, locus YNL322C, strain KRE1, stronger effect = lower value
[24] = S. cerevisiae deletion strains, locus YNR030W, strain Alg12, stronger effect = lower value
[25] = S. cerevisiae deletion strains, locus YPL055C, strain LGE1, stronger effect = lower value
[26] = S. cerevisiae deletion strains, locus YPL241C, strain CIN2, stronger effect = lower value
[27] = S. cerevisiae deletion strains, locus YPR135W, strain CTF4, stronger effect = lower value
[28] = S. cerevisiae strains, strain wild type, stronger effect = lower value
[29] = S. cerevisiae deletion strains, locus YBL105C, strain PKC1, stronger effect = lower value
[30] = S. cerevisiae deletion strains, locus YBR135W, strain CKS1, stronger effect = lower value
[31] = S. cerevisiae deletion strains, locus YBR136W, strain MEC1, stronger effect = lower value
[32] = S. cerevisiae deletion strains, locus YBR160W, strain CDC28, stronger effect = lower value
[33] = S. cerevisiae deletion strains, locus YDL017W, strain CDC7, stronger effect = lower value
[34] = S. cerevisiae deletion strains, locus YDL028C, strain MPS1, stronger effect = lower value
[35] = S. cerevisiae deletion strains, locus YDL108W, strain KIN28, stronger effect = lower value
[36] = S. cerevisiae deletion strains, locus YDL214C, strain PRR2, stronger effect = lower value
[37] = S. cerevisiae deletion strains, locus YDR052C, strain DBF4, stronger effect = lower value
[38] = S. cerevisiae deletion strains, locus YDR226W, strain ADK1, stronger effect = lower value
[39] = S. cerevisiae deletion strains, locus YDR477W, strain SNF1, stronger effect = lower value
[40] = S. cerevisiae deletion strains, locus YER123W, strain YCK3, stronger effect = lower value
[41] = S. cerevisiae deletion strains, locus YER133W, strain GLC7, stronger effect = lower value
[42] = S. cerevisiae deletion strains, locus YFR003C, strain YPI1, stronger effect = lower value
[43] = S. cerevisiae deletion strains, locus YFR019W, strain FAB1, stronger effect = lower value
[44] = S. cerevisiae deletion strains, locus YFR028C, strain CDC14, stronger effect = lower value
[45] = S. cerevisiae deletion strains, locus YGR040W, strain KSS1, stronger effect = lower value
[46] = S. cerevisiae deletion strains, locus YGR052W, strain FMP48, stronger effect = lower value
[47] = S. cerevisiae deletion strains, locus YGR092W, strain DBF2, stronger effect = lower value
[48] = S. cerevisiae deletion strains, locus YHR079C, strain IRE1, stronger effect = lower value
[49] = S. cerevisiae deletion strains, locus YHR082C, strain KSP1, stronger effect = lower value
[50] = S. cerevisiae deletion strains, locus YHR205W, strain SCH9, stronger effect = lower value
[51] = S. cerevisiae deletion strains, locus YIL147C, strain SLN1, stronger effect = lower value
[52] = S. cerevisiae deletion strains, locus YJL095W, strain BCK1, stronger effect = lower value
[53] = S. cerevisiae deletion strains, locus YJL128C, strain PBS2, stronger effect = lower value
[54] = S. cerevisiae deletion strains, locus YJL157C, strain FAR1, stronger effect = lower value
[55] = S. cerevisiae deletion strains, locus YJR016C, strain ILV3, stronger effect = lower value
[56] = S. cerevisiae deletion strains, locus YJR066W, strain TOR1 (second series), stronger effect = lower value
[57] = S. cerevisiae deletion strains, locus YJR066W, strain TOR1, stronger effect = lower value
[58] = S. cerevisiae deletion strains, locus YKL048C, strain ELM1, stronger effect = lower value
[59] = S. cerevisiae deletion strains, locus YKL067W, strain YNK1, stronger effect = lower value
[60] = S. cerevisiae deletion strains, locus YKL101W, strain HSL1, stronger effect = lower value
[61] = S. cerevisiae deletion strains, locus YKL203C, strain TOR2, stronger effect = lower value
[62] = S. cerevisiae deletion strains, locus YLR113W, strain HOG1, stronger effect = lower value
[63] = S. cerevisiae deletion strains, locus YLR133W, strain CKI1, stronger effect = lower value
[64] = S. cerevisiae deletion strains, locus YLR403W, strain SFP1, stronger effect = lower value
[65] = S. cerevisiae deletion strains, locus YML070W, strain DAK1, stronger effect = lower value
[66] = S. cerevisiae deletion strains, locus YMR205C, strain PFK2 (second series), stronger effect = lower value
[67] = S. cerevisiae deletion strains, locus YNL006W, strain LST8, stronger effect = lower value
[68] = S. cerevisiae deletion strains, locus YNL020C, strain ARK1, stronger effect = lower value
[69] = S. cerevisiae deletion strains, locus YNL183C, strain NPR1, stronger effect = lower value
[70] = S. cerevisiae deletion strains, locus YNL307C, strain MCK1 (second series), stronger effect = lower value
[71] = S. cerevisiae deletion strains, locus YOL136C, strain PFK27, stronger effect = lower value
[72] = S. cerevisiae deletion strains, locus YOR061W, strain CKA2, stronger effect = lower value
[73] = S. cerevisiae deletion strains, locus YOR119C, strain RIO1, stronger effect = lower value
[74] = S. cerevisiae deletion strains, locus YOR231W, strain MKK1, stronger effect = lower value
[75] = S. cerevisiae deletion strains, locus YPL031C, strain PHO85, stronger effect = lower value
[76] = S. cerevisiae deletion strains, locus YPL153C, strain RAD53, stronger effect = lower value
[77] = S. cerevisiae deletion strains, locus YPL209C, strain IPL1, stronger effect = lower value
[78] = S. cerevisiae deletion strains, locus YPL256C, strain CLN2, stronger effect = lower value
[79] = S. cerevisiae deletion strains, locus YPR106W, strain ISR1, stronger effect = lower value
[80] = S. cerevisiae deletion strains, locus YPR111W, strain DBF20, stronger effect = lower value
[81] = S. cerevisiae deletion strains, locus YJL187C, strain SWE1, stronger effect = lower value
[82] = S. cerevisiae deletion strains, locus YOL006C, strain TOP1, stronger effect = lower value

Measured: normalized growth

COC(=O)CCCCCCCC(=O)Nc1ccc(Cl)cc1
inactive: [1] 0.999 | [2] 0.997 | [3] 0.998 | [4] 0.984 | [5] 0.896 | [6] 1 | [7] 0.997 | [8] 1.03 | [9] 0.999 | [10] 0.983 | [11] 1.01 | [12] 0.985 | [13] 1.01 | [14] 1.01 | [15] 1.01 | [16] 1.02 | [17] 0.975 | [18] 1.01 | [19] 1.01 | S. cerevisiae deletion strains, locus YMR307W, strain GAS1, stronger effect = lower value 1.06 | [20] 1.02 | [21] 0.997 | [22] 1.01 | [23] 1 | [24] 0.997 | [25] 0.929 | [26] 0.991 | [27] 0.955 | [28] 1.02

CC(C)c1ccc(COC(=O)Nc2ccc(CSc3ccc(Cl)cc3)o2)cc1
inactive: S. cerevisiae deletion strains, locus YAR019C, strain CDC15, stronger effect = lower value 0.99 | [29] 0.992 | [30] 0.983 | [31] 0.983 | [32] 0.989 | [33] 0.982 | [34] 0.985 | [4] 0.992 | [35] 0.985 | S. cerevisiae deletion strains, locus YDL132W, strain cdc53, stronger effect = lower value 0.982 | [36] 0.934 | [37] 0.993 | S. cerevisiae deletion strains, locus YDR054C, strain cdc34, stronger effect = lower value 0.972 | [38] 0.981 | [39] 0.929 | [40] 0.91 | [41] 0.925 | S. cerevisiae deletion strains, locus YFL009W, strain cdc4, stronger effect = lower value 0.979 | S. cerevisiae deletion strains, locus YFL029C, strain CAK1, stronger effect = lower value 0.983 | [42] 0.983 | [43] 0.935 | [44] 0.988 | [45] 0.923 | [46] 0.952 | [47] 0.921 | [9] 0.871 | [48] 0.886 | [49] 0.963 | [50] 0.82 | [51] 0.983 | [52] 0.855 | [53] 0.954 | [54] 0.907 | [55] 0.98 | [56] 0.9 | [57] 1.01 | [58] 0.953 | [59] 0.938 | [60] 0.953 | S. cerevisiae deletion strains, locus YKL193C, strain SDS22, stronger effect = lower value 0.98 | [61] 0.976 | [62] 0.879 | [63] 0.928 | [64] 0.893 | [65] 0.912 | S. cerevisiae deletion strains, locus YMR001C, strain CDC5, stronger effect = lower value 0.983 | [66] 0.928 | S. cerevisiae deletion strains, locus YMR277W, strain FCP1, stronger effect = lower value 0.982 | [67] 0.988 | [68] 0.919 | S. cerevisiae deletion strains, locus YNL161W, strain CBK1, stronger effect = lower value 0.98 | [69] 0.995 | S. cerevisiae deletion strains, locus YNL207W, strain RIO2, stronger effect = lower value 0.982 | S. cerevisiae deletion strains, locus YNL222W, strain SSU72, stronger effect = lower value 0.987 | [70] 0.933 | S. cerevisiae deletion strains, locus YOL078W, strain AVO1, stronger effect = lower value 0.981 | [71] 0.92 | [72] 0.909 | [73] 0.983 | [74] 0.963 | S. cerevisiae deletion strains, locus YOR329C, strain SCD5, stronger effect = lower value 0.986 | [75] 0.902 | [76] 0.912 | [77] 0.988 | [78] 0.923 | S. cerevisiae deletion strains, locus YPR025C, strain CCL1, stronger effect = lower value 0.989 | [79] 0.983 | [80] 0.983 | S. cerevisiae deletion strains, strain NNK1, stronger effect = lower value 0.987 | S. cerevisiae deletion strains, strain TSCII, stronger effect = lower value 0.986

N/C(CCSc1ccc(Cl)cc1)=N/OC(=O)Nc1ccc(Cl)cc1
active: [36] 0.336 | [39] 0.273 | [40] 0.0987 | [41] 0.286 | [43] 0.108 | [45] 0.247 | [46] 0.118 | [47] 0.275 | [9] 0.104 | [48] 0.118 | [49] 0.114 | [50] 0.253 | [52] 0.111 | [54] 0.371 | [56] 0.0983 | [57] 0.114 | [58] 0.346 | [59] 0.377 | [60] 0.259 | [61] 0.14 | [62] 0.126 | [63] 0.377 | [64] 0.311 | [65] 0.103 | [66] 0.345 | [67] 0.697 | [68] 0.375 | [69] 0.122 | [70] 0.315 | [71] 0.125 | [72] 0.326 | [73] 0.133 | [74] 0.103 | [75] 0.142 | [76] 0.0978 | S. cerevisiae deletion strains, locus YPL204W, strain HRR25, stronger effect = lower value 0.105 | [78] 0.118
inactive: [29] 0.986 | [30] 0.984 | [31] 0.978 | [32] 0.978 | [33] 0.982 | [34] 0.986 | [35] 0.983 | [37] 0.982 | [38] 0.983 | [42] 0.981 | [44] 0.986 | [51] 0.986 | [53] 0.944 | [55] 0.981 | [77] 0.983 | [79] 0.976 | [80] 0.978

O=C(CSc1ccc(Cl)cc1)Nc1ccc(F)cc1
active: [1] 0.909 | [2] 0.908 | [5] 0.803 | [7] 0.888 | [8] 0.924 | [9] 0.679 | [10] 0.888 | [11] 0.916 | [12] 0.823 | [14] 0.909 | [18] 0.916 | [22] 0.808 | [23] 0.923 | [24] 0.807 | [25] 0.782 | [26] 0.849 | [27] 0.608
inactive: [4] 0.939 | [6] 0.942 | [81] 1 | S. cerevisiae deletion strains, locus YKL190W, strain CNB1, stronger effect = lower value 0.934 | [13] 0.884 | [15] 0.79 | [16] 0.826 | [17] 0.875 | [19] 0.948 | [20] 0.968 | [21] 0.925 | [82] 0.78 | [28] 0.919

O=C(CC1NCCN(Cc2ccccc2)C1=O)Nc1ccc(Cl)cc1 (stereo not given)
inactive: [1] 0.993 | [2] 0.995 | [3] 0.981 | [4] 0.968 | [5] 0.993 | [6] 1.01 | [7] 0.99 | [9] 0.955 | [10] 0.97 | [81] 1.01 | [11] 0.971 | [12] 1.02 | [13] 0.988 | [14] 0.998 | [15] 1.01 | [16] 0.994 | [17] 1.01 | [18] 1.01 | [20] 1 | [21] 0.981 | [22] 0.975 | [23] 0.996 | [24] 0.984 | [82] 0.993 | [25] 0.909 | [26] 1 | [27] 0.915
